# Data as given in PubChem BioAssay (Tox21).
# Where “and” joins values, the source holds several entries; their conditions need not be identical. Equal values may be shown once. Inconclusive results are not listed. Entries that show only a call come without a potency. More than one record can exist for a structure, and the calls need not agree. Calls of active or inactive are those of the source. Unless noted, calls come from the whole dose curve.
# Key:
# [1] = Nuclear factor erythroid 2-related factor 2/antioxidant responsive element (Nrf2/ARE) small molecule agonists: qHTS cell viability counter screen in human keratinocytes (AID 1919968; active = well fitted curve in the direction sought with a large enough effect in the repeat runs; an effect the other way counts as inactive or inconclusive; note: nearly all actives have a fitted effect of over 55% in size; note: potency is the fitted concentration of half-maximal effect)
# In short: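 Measured as CellTiter-Fluor fluorescence, this readout tracks cytotoxicity in the same wells as the ARE-luciferase screen. HaCaT reporter cells (1,500/well) received compounds after a 5 h pre-incubation and were exposed for 23 h.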
# [2] = Nuclear factor erythroid 2-related factor 2/antioxidant responsive element (Nrf2/ARE) small molecule agonists: luciferase reporter gene qHTS assay in human keratinocytes (AID 1919969); note: nearly all actives have a fitted effect of over 35% in size; note: potency is the fitted concentration of half-maximal effect
# [3] = molecular target: KiSS-1 receptor (Homo sapiens) (UniProt Q969F8); experiment: Human kisspeptin (KISS1R) small molecule agonists, calcium flux assay in KISS1R-HEK293 cells (AID 1920064; active = well fitted curve in the direction sought with a large enough effect in the repeat runs; an effect the other way counts as inactive or inconclusive)
# Sequence of KiSS-1 receptor (Homo sapiens) (Q969F8 whole entry, looked up): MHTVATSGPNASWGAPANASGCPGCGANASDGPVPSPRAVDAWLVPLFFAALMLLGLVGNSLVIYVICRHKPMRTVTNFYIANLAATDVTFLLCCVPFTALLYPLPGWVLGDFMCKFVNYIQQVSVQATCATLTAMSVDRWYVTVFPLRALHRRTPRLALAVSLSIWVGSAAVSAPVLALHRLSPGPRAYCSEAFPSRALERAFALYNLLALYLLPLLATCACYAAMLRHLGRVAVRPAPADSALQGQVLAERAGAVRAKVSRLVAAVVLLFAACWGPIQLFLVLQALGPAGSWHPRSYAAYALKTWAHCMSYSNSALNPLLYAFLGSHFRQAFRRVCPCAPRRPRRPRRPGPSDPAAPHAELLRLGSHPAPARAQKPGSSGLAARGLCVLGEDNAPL
# In short: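 Measures KISS1R agonism through calcium-sensitive dye fluorescence in stably transfected HEK293 cells, read for 3 min after pin-tool compound delivery; 15-point titrations in triplicate.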
# [4] = G protein-coupled receptor (GPCR) small molecule agonists, calcium flux assay: HEK293 wild type cell line counter screen (AID 1920065)
# In short: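 Readout: fluorescence at 480 nm excitation/540 nm emission, sampled at 1 s intervals for 3 min. Cells had been cultured 18 h, then dye-loaded 1 h at 37 C before compound or ATP addition.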
# [5] = p53 small molecule agonists, cell-based qHTS assay with human liver microsomes (AID 1963577);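 note: p53 response element beta-lactamase reporter cells with liver microsomes plus NADPH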
# In short: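 With metabolic activation: human liver microsomes (0.5 mg/mL final) plus NADPH (0.5 mg/mL final) added alongside compounds to p53RE-bla cells; 16 h 37 C exposure; beta-lactamase read by LiveBLAzer fluorescence.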
# [6] = p53 small molecule agonists, cell-based qHTS assay with rat liver microsomes (AID 1963578)
# In short: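 Metabolic activation by rat liver microsomes and NADPH, each 0.5 mg/mL final, added right after compounds to p53RE-bla reporter cells (4,000/well, plated 5 h earlier). 16 h at 37 C, then LiveBLAzer substrate for 2 h at room temperature in the dark; fluorescence read-out.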
# [7] = p53 small molecule agonists, cell-based qHTS assay with human liver microsomes: qHTS cell viability counter screen (AID 1963579); note: nearly all actives have a fitted effect of over 45% in size; note: potency is the fitted concentration of half-maximal effect
# In short: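 Metabolic activation used human liver microsomes and NADPH, both 0.5 mg/mL final, over 16 hours at 37 C on p53RE-bla cells (4,000/well). Cytotoxicity measured by CellTiter-Glo luminescence, 30 min at room temperature.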
# [8] = p53 small molecule agonists, cell-based qHTS assay with rat liver microsomes: qHTS cell viability counter screen (AID 1963580); note: nearly all actives have a fitted effect of over 45% in size; note: potency is the fitted concentration of half-maximal effect
# In short: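 In HCT-116 cells carrying a p53 response element-bla reporter, compounds were metabolically activated in situ by rat liver microsomes with NADPH over 16 h. Cell ATP content then served as the cytotoxicity measure.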
# [9] = p53 small molecule agonists, cell-based qHTS assay: qHTS cell viability counter screen (AID 1963581); note: nearly all actives have a fitted effect of over 45% in size; note: potency is the fitted concentration of half-maximal effect
# In short: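 In the same plates used for the p53 bla reporter, HCT-116 cells given compounds for 16 h at 37 C received CellTiter-Glo; luminescence was recorded 30 min later at room temperature.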
# [10] = molecular target: 5-hydroxytryptamine receptor 2A (Homo sapiens) (UniProt P28223); experiment: 5-hydroxytryptamine receptor 2A (HTR2A) small molecule antagonists, cell-based qHTS assay (AID 1963586); note: nearly all actives have a fitted effect of over 45% in size
# Sequence of 5-hydroxytryptamine receptor 2A (Homo sapiens) (P28223 whole entry, looked up): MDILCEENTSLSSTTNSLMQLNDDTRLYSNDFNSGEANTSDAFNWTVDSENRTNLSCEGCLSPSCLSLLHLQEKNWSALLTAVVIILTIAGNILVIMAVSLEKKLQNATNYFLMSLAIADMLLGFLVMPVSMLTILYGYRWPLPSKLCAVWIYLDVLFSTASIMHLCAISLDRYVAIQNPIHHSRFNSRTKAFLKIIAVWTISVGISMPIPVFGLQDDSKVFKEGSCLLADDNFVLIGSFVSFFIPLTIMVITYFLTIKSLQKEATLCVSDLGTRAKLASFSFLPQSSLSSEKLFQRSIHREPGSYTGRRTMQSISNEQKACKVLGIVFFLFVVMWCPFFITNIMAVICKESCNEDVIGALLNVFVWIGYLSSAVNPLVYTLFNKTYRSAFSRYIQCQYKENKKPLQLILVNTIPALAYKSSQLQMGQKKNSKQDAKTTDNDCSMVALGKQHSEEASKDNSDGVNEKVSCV
# In short: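 Antagonist-mode intracellular calcium assay: DOI (4 nM) added after 5 min compound pre-incubation at room temperature to dye-loaded HTR2A-CHO cells. Fluorescence followed for 3 min, sampled every second.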
# [11] = molecular target: 5-hydroxytryptamine receptor 2A (Homo sapiens) (UniProt P28223); experiment: 5-hydroxytryptamine receptor 2A (HTR2A) small molecule agonists, cell-based qHTS assay (AID 1963587); note: nearly all actives have a fitted effect of over 30% in size; note: potency is the fitted concentration of half-maximal effect
# In short: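 HTR2A-CHO cells, plated 18 h at 37 C/5% CO2, dye-loaded 1 h at 37 C; compounds in DMSO added by pin tool (agonist mode). Intracellular calcium flux read as kinetic fluorescence on FDSS over 2 min at 1 s intervals.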
# [12] = molecular target: Muscarinic acetylcholine receptor M1 (Homo sapiens) (UniProt P11229); experiment: Cholinergic receptor muscarinic 1 (CHRM1) small molecule antagonists, cell-based qHTS assay (AID 1963588); note: nearly all actives have a fitted effect of over 40% in size
# Sequence of Muscarinic acetylcholine receptor M1 (Homo sapiens) (P11229 whole entry, looked up): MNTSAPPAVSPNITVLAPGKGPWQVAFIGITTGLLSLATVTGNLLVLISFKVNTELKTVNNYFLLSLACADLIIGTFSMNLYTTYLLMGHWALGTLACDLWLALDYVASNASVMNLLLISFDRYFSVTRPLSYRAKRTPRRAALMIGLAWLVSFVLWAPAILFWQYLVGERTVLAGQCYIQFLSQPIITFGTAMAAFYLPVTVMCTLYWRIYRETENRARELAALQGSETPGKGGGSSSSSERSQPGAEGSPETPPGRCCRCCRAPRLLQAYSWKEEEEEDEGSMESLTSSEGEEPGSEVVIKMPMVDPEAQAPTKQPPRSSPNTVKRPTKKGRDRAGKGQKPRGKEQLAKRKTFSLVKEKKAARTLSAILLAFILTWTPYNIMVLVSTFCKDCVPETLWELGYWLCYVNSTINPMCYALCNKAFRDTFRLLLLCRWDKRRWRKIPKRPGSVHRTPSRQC
# In short: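 CHRM1-CHO calcium-flux assay, antagonist mode. Cells were seeded 18 h, dye-loaded 1 h at 37 C and given compound for 5 min at RT, then acetylcholine was added at 50nM. FDSS fluorescence was read 3 min; 15 concentrations, three runs.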
# [13] = cAMP Responsive Elements (CRE) small molecule antagonists, cell-based qHTS assay (AID 1963591; active = well fitted inhibition curve with a large enough effect in the signal ratio in the repeat runs, not every such curve was filed as active; the % refers to the signal ratio)
# In short: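 Inhibition of NKH477-driven (0.25 uM final) CRE-beta-lactamase signal in HEK293T cells, 3 h compound exposure at 37 °C, detected by FRET substrate fluorescence.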
# [14] = molecular target: Beta-2 adrenergic receptor (Homo sapiens) (UniProt P07550); experiment: Adrenergic beta2 receptor (ADRB2) small molecule antagonists, cell-based qHTS assay (AID 1963592); note: series mostly up to about 92 µM; nearly all actives have a fitted effect of over 50% in size
# Sequence of Beta-2 adrenergic receptor (Homo sapiens) (P07550 whole entry, looked up): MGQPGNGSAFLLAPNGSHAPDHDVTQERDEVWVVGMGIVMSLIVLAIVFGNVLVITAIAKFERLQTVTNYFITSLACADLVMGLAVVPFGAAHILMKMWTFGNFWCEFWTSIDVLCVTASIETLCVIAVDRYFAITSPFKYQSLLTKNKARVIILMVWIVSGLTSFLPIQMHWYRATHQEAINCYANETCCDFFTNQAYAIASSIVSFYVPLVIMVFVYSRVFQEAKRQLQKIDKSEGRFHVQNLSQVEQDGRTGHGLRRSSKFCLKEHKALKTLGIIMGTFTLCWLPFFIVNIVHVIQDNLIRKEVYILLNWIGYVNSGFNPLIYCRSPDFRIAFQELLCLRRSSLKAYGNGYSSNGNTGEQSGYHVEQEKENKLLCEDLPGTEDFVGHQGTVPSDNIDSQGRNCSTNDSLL
# In short: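 Cells (CHO, stable ADRB2 overexpression) incubated 18-20hr at 37C; compounds added from DMSO; agonist mix (1nM isoproterenol, 100uM IBMX, 25uM Ro-20-1724) added; 0.5hr RT; d2-cAMP and anti-cAMP-cryptate added; 1hr RT; 665/615 nm read.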
# [15] = molecular target: Beta-2 adrenergic receptor (Homo sapiens) (UniProt P07550); experiment: Adrenergic beta2 receptor (ADRB2) small molecule agonists, cell-based qHTS assay (AID 1963593);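 note: CHO cells stably overexpressing human ADRB2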
# In short: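 CHO cells stably over-expressing ADRB2 were plated overnight at 37C, then dosed with compounds plus a stimulation mix containing 100uM IBMX and 25uM Ro-20-1724 for 0.5hr at room temperature. cAMP was measured by HTRF competition, 1hr.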
# [16] = molecular target: D(2) dopamine receptor (Homo sapiens) (UniProt P14416); experiment: Dopamine D2 receptor (DRD2) small molecule agonists, cell-based qHTS assay (AID 1963594); note: nearly all actives have a fitted effect of over 35% in size
# Sequence of D(2) dopamine receptor (Homo sapiens) (P14416 whole entry, looked up): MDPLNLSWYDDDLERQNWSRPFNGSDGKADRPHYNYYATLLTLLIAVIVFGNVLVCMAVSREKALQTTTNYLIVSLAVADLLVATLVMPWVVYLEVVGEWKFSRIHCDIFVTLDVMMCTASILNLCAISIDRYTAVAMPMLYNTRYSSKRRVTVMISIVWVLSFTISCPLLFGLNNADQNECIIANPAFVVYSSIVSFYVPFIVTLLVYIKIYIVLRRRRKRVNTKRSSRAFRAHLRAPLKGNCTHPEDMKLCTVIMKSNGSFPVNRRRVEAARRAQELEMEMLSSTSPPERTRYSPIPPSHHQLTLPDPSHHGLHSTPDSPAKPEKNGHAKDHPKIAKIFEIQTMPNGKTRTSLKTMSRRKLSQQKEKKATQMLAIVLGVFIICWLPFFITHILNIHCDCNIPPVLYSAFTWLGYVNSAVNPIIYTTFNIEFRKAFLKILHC
# In short: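 HEK293 cells stably expressing DRD2 were cultured 24 h at 37 C, then given Ro20-1724 (0.1 mM final) and compounds for 10 min at room temperature. NKH477 (200nM) was then added for 30 min. cAMP was read by HTRF.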
# [17] = molecular target: D(2) dopamine receptor (Homo sapiens) (UniProt P14416); experiment: Dopamine D2 receptor (DRD2) small molecule antagonists, cell-based qHTS assay (AID 1963595; active = well fitted inhibition curve with a large enough effect in the signal ratio in the repeat runs, with a control signal flat; the % refers to the signal ratio; note: potency is the fitted concentration of half-maximal effect)
# In short: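 Human DRD2 antagonist qHTS measuring cAMP by HTRF. The cells are exposed to compound for 10 min, then to NKH477 (200 nM) and quinpirole (12 nM) for 30 min at RT, with Ro20-1724 (0.1 mM) present throughout.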
# [18] = molecular target: Muscarinic acetylcholine receptor M1 (Homo sapiens) (UniProt P11229); experiment: Cholinergic receptor muscarinic 1 (CHRM1) small molecule agonists, cell-based qHTS assay (AID 1963589); note: nearly all actives have a fitted effect of over 35% in size; note: potency is the fitted concentration of half-maximal effect
# In short: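 Each compound was tested at 15 concentrations across three independent runs on dye-loaded CHO cells stably expressing human CHRM1, reading intracellular calcium fluorescence kinetically at 1 sec intervals.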
# [19] = cAMP Responsive Elements (CRE) small molecule agonists, cell-based qHTS assay (AID 1963590)
# In short: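 Cell line: CRE-bla HEK 293T; medium DMEM/10% dialyzed FBS/0.1 mM NEAA/1 mM pyruvate/25 mM HEPES; 3 h compound exposure; beta-lactamase FRET readout after 2 h substrate loading at RT.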
# [20] = p53 small molecule agonists, cell-based qHTS assay (AID 1963582; active = well fitted activation curve with a large enough effect in the signal ratio in the repeat runs, not every such curve was filed as active; the % refers to the signal ratio; note: potency is the fitted concentration of half-maximal effect)
# In short: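 Compounds are pin-transferred in DMSO onto p53RE-bla cells and incubated 16 h at 37 C. The B/G FRET beta-lactamase substrate is then applied for 2 h at RT and fluorescence recorded.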
SMILES,Potency [1],Potency [2],Potency [3],Potency [4],Potency [5],Potency [6],Potency [7],Potency [8],Potency [9],Potency [10],Potency [11],Potency [12],Potency [13],Potency [14],Potency [15],Potency [16],Potency [17],Potency [18],Potency [19],Potency [20]
CCCCC(CC)COC(=O)CC(C(=O)OCC(CC)CCCC)S(=O)(=O)O (configuration not stated),26.3 µM (active),inactive,inactive,inactive,inactive,inactive,44 µM (active) and inactive,35 µM (active),39.2 µM (active),inactive,42 µM (active) and 43.6 µM (active),inactive,inactive,inactive,inactive,inactive,inactive and 61.1 µM (active),,,
c1ccc2sc(SSN3CCOCC3)nc2c1,30.6 µM (active),24.3 µM (active),inactive,inactive,,,,inactive,inactive,inactive,,inactive,inactive,inactive,inactive,inactive,inactive,inactive,inactive,
Cc1cccc(Nc2ccccc2C(=O)O)c1C,inactive,inactive,inactive,inactive,,,inactive,inactive,inactive,,,,,inactive,inactive,inactive,inactive,,,
CC(C)(C)C(=O)OCOP(=O)(COCCn1cnc2c(N)ncnc21)OCOC(=O)C(C)(C)C,inactive,inactive,inactive,inactive,,inactive,inactive,inactive,inactive,inactive,inactive,inactive,inactive,inactive,,inactive,13.3 µM (active),inactive,inactive,7.93 µM (active)
O=C1OC(=O)c2ccccc21,inactive,inactive,,inactive,inactive,inactive,inactive,inactive,inactive,inactive,inactive,inactive,inactive,inactive,,inactive,inactive,inactive,inactive,inactive
CC(CC=O)CC(C)(C)C (configuration not stated),inactive,,inactive,inactive,inactive,inactive,inactive,inactive,inactive,inactive,inactive,inactive,inactive,inactive,inactive,inactive,,inactive,inactive,inactive
O=S(=O)(O)c1cc(O)c(O)c(S(=O)(=O)O)c1,inactive,,inactive,inactive,inactive,inactive,inactive,inactive,inactive,inactive,inactive,inactive,,inactive,inactive,,inactive,inactive,inactive,inactive
CCCCOCCCC,inactive,,inactive,inactive,inactive,inactive,inactive,inactive,inactive,inactive,inactive,inactive,inactive,inactive,inactive,inactive,inactive,inactive,inactive,inactive
OC1OC[C@@H](O)[C@H](O)[C@H]1O (some centres not stated),inactive,,inactive,inactive,inactive,inactive,inactive,inactive,inactive,inactive,inactive,inactive,inactive,inactive,inactive,inactive,inactive,inactive,inactive,inactive
CCCCCCCCCCCCCCCC,inactive,,inactive,inactive,inactive,inactive,inactive,inactive,inactive,inactive,inactive,inactive,inactive,inactive,inactive,inactive,inactive,inactive,inactive,inactive
FC(F)(F)C(Cl)Br (configuration not stated),inactive,,inactive,inactive,inactive,inactive,inactive,inactive,inactive,inactive,inactive,inactive,inactive,inactive,inactive,inactive,inactive,inactive,inactive,inactive
OCCOc1ccc(OCCO)cc1,inactive,,inactive,inactive,inactive,inactive,inactive,inactive,inactive,inactive,inactive,inactive,inactive,inactive,,inactive,inactive,inactive,inactive,inactive
C=CC(C)(O)CC/C=C(\C)CC (configuration not stated),inactive,inactive,,inactive,inactive,inactive,inactive,inactive,inactive,inactive,inactive,inactive,inactive,,inactive,inactive,inactive,inactive,inactive,inactive
CC(=O)OCCN(CCOC(C)=O)c1ccc(N=Nc2ccc([N+](=O)[O-])cc2C#N)cc1,inactive,,inactive,inactive,inactive,inactive,inactive,inactive,inactive,inactive,inactive,inactive,inactive,inactive,inactive,,,inactive,inactive,inactive
CC(=O)N1C[C@H](O)C[C@H]1C(=O)O,inactive,,inactive,inactive,inactive,inactive,inactive,inactive,inactive,inactive,inactive,inactive,inactive,inactive,inactive,inactive,inactive,inactive,inactive,inactive
CN(C)CCOC(c1ccc(Cl)cc1)c1ccccn1 (configuration not stated),inactive,inactive,,inactive,inactive,inactive,inactive,inactive,inactive,inactive,inactive,,inactive,inactive,inactive,inactive,,inactive,inactive,inactive
CCCc1c2oc(C(=O)O)cc(=O)c2cc2c(=O)cc(C(=O)O)n(CC)c12,inactive,,inactive,inactive,inactive,inactive,inactive,inactive,inactive,inactive,inactive,inactive,,inactive,inactive,inactive,inactive,inactive,inactive,inactive
CC(C)(C)OCC1CO1 (configuration not stated),inactive,inactive,,inactive,inactive,,inactive,inactive,inactive,inactive,inactive,,,inactive,inactive,inactive,inactive,inactive,inactive,inactive
C=CCCCCCCCCCCCC,inactive,,inactive,inactive,inactive,inactive,inactive,inactive,inactive,inactive,inactive,inactive,inactive,inactive,inactive,inactive,inactive,0.245 µM (active),inactive,inactive
CCCCOC(=O)CCCCCCCC(=O)OCCCC,inactive,,inactive,inactive,inactive,inactive,inactive,inactive,inactive,inactive,inactive,inactive,inactive,inactive,,inactive,inactive,inactive,inactive,inactive
Cc1cccc(N(C)C)c1,inactive,,inactive,inactive,inactive,inactive,inactive,inactive,inactive,inactive,inactive,inactive,inactive,inactive,,inactive,inactive,inactive,inactive,inactive
CC(C=O)Cc1ccc(C(C)(C)C)cc1 (configuration not stated),inactive,,inactive,inactive,inactive,inactive,inactive,inactive,inactive,inactive,inactive,inactive,inactive,inactive,inactive,inactive,inactive,inactive,inactive,inactive
OCCCCl,inactive,,inactive,inactive,inactive,inactive,inactive,inactive,inactive,inactive,inactive,inactive,inactive,inactive,,inactive,,inactive,inactive,inactive
NC(=O)NNc1ccccc1,inactive,,inactive,inactive,inactive,inactive,inactive,inactive,inactive,inactive,inactive,inactive,inactive,inactive,inactive,inactive,inactive,inactive,inactive,inactive
CCCCCC(C)=O,inactive,,inactive,inactive,inactive,inactive,inactive and 12.9 µM (active),inactive and 28.9 µM (active),inactive,inactive,inactive,inactive,inactive,inactive,,inactive,inactive,inactive,inactive,inactive
CCOCCOCC,inactive,,inactive,inactive,inactive,inactive,inactive,inactive,inactive,inactive,inactive,inactive,,inactive,inactive,inactive,inactive,inactive,inactive,inactive
c1ccc2c(c1)CCC2,inactive,,inactive,inactive,inactive,inactive,inactive,inactive,inactive,inactive,inactive,inactive,inactive,inactive,inactive,inactive,inactive,inactive,inactive,inactive
COC(=O)Nc1ccc(Cl)c(Cl)c1,inactive,,inactive,inactive,inactive,inactive,inactive,inactive,inactive,inactive,inactive,inactive,inactive,inactive,inactive,inactive,inactive,inactive,inactive,inactive
